Over roughly 33,000 sequences, “E-score (-0.5 to 0.5)” has its median near -0.04; the highest 2% begin near 0.36. What follows is part of a selection rich in the highest values, with near analogues and random picks from the rest.
Target: T1, Hmlalpha2 (UniProt P0CY09)
T1 sequence: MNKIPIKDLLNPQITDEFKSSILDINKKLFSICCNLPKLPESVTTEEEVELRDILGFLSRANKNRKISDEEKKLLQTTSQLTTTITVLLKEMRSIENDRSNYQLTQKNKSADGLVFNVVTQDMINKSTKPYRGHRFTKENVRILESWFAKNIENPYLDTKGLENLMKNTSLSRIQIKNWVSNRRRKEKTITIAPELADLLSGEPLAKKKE
Experiment: PBM E-score (8-mer binding enrichment) (E-score (-0.5 to 0.5)); higher = stronger / more preferred TF binding
Settings: protein concentration: 200 nM; construct: GST-full length
Procedure, shortened: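 The E-score, a modified Wilcoxon-Mann-Whitney statistic, was computed by the Universal PBM Analysis Suite for every ungapped eight-base word pooled with its reverse complement. Scans behind it were normalised with masliner after bound GST-tagged yeast transcription factors were detected with fluorescent anti-GST. The proteins, at about 100-200 nM, had been applied to universal all-10-mer Agilent arrays made double-stranded by primer extension.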

Row | Sequence | PBM E-score
1 | AATTAGGC | -0.0388
2 | ACAAGCCT | 0.227
3 | GTAATAAC | 0.392
4 | CTTAACCC | -0.0467
5 | ATTGTGTA | 0.42
6 | AACATAAT | 0.287
7 | AGGGTGAC | -0.182
8 | TACGCGGA | 0.312
9 | AATCGTAC | 0.102
10 | AATGTAAA | 0.434
11 | ATATGTAG | 0.3
12 | CGCTAAAC | 0.0834
13 | CATTTACG | 0.303
14 | ACGGCGAT | -0.0673
15 | ACGCGTAC | 0.345
16 | ATTACACC | 0.382
17 | CGGTAGAA | -0.175
18 | CTAATTAC | 0.362
19 | ACTACAGA | 0.119
20 | CGGTCCCC | -0.347
21 | AGACCTGC | -0.0816
22 | ACTTGGAT | 0.0128
23 | AACACGGA | 0.374
24 | ATGTAATA | 0.48
25 | CTCCAGGC | -0.185

Row | Sequence | PBM E-score
26 | AAAAACAT | 0.297
27 | CCGGGCAG | -0.165
28 | GTGTAAGA | 0.401
29 | CGCGTTAG | 0.3
30 | GAGTGTAC | 0.0265
31 | CAATTACC | 0.0295
32 | ACGATTAC | 0.383
33 | ATGTTACA | 0.401
34 | CGCGTAAG | 0.369
35 | CATGTTAG | 0.422
36 | AGTAACAA | 0.288
37 | CCGGGGAG | -0.241
38 | CTCCCTCC | -0.389
39 | ACTACAGG | 0.133
40 | CATACATG | 0.382
41 | CACCGGCG | -0.12
42 | CACGTGAA | 0.108
43 | GGCTTATA | -0.0133
44 | CTCGTAAG | 0.172
45 | ATATGTAA | 0.416
46 | TGATGTAA | 0.389
47 | GATATGTA | 0.345
48 | ACGTTAAA | 0.362
49 | TACATATA | 0.374
50 | CACATAAG | 0.117

Row | Sequence | PBM E-score
51 | AGCGTAAA | 0.22
52 | AGGAAGAC | -0.0908
53 | AATGCAGT | -0.00748
54 | CTAACACA | 0.376
55 | CTGTCCAA | -0.0758
56 | GGGGTGTA | 0.0612
57 | CGACAATC | -0.19
58 | GTTGTACA | 0.424
59 | CATATGTA | 0.356
60 | GGTGTATA | 0.0823
61 | ATCCTCCA | -0.166
62 | GATGTGCA | -0.091
63 | ACTGCCCA | -0.0607
64 | CGATTGCG | -0.0285
65 | GTACGACA | 0.196
66 | ATGTACAT | 0.457
67 | GTGCGTAA | 0.406
68 | TCGACTCA | 0.0619
69 | CTACACAA | 0.369
70 | ACGATTCC | -0.04
71 | CTATGTAA | 0.485
72 | GATAAACA | 0.212
73 | AGTCTGCG | -0.0616
74 | GCTTTACA | 0.405
75 | AGGTTCTG | -0.0953

Row | Sequence | PBM E-score
76 | ATGTGTTC | 0.233
77 | AATCAACC | -0.103
78 | GAGTAATA | 0.286
79 | ATACATCA | 0.334
80 | AGCTTGTA | 0.379
81 | ATCGCGGA | -0.302
82 | ACGACCCC | -0.127
83 | GGGCCAAA | -0.124
84 | AACCCGAT | 0.0593
85 | CGTCCTTC | -0.152
86 | CTAGCAAG | -0.133
87 | GCTTACAA | 0.275
88 | GCGTGTGA | 0.284
89 | AGGTTAAT | 0.182
90 | ACACACAC | 0.326
91 | CTACGTAA | 0.318
92 | CATGTTTC | 0.333
93 | CTTAACAC | 0.419
94 | ACGTTAAT | 0.304
95 | AGAACACA | 0.268
96 | AGCGTGTC | 0.317
97 | TCAGAAGA | -0.267
98 | ATGTACCC | 0.148
99 | AAGTAGTC | 0.0858
100 | TACATGCA | 0.438

Row | Sequence | PBM E-score
101 | AGTTAACT | 0.129
102 | GTCAACAC | 0.358
103 | TCTTGTCA | 0.219
104 | AGTGCCAG | -0.0844
105 | CTACATGA | 0.421
106 | CGAAGCGA | -0.131
107 | GCCTGTAA | 0.254
108 | AATACAGC | 0.0849
109 | ATTGTTGG | 0.151
110 | CCCATACC | -0.159
111 | GTACACTA | 0.135
112 | CGACACGC | 0.243
113 | ATGTTTAA | 0.387
114 | CAACACAA | 0.35
115 | CGTAATCA | 0.367
116 | CCTGTACG | 0.0613
117 | ACACGGGT | 0.391
118 | ATTAACGA | 0.317
119 | CACACGAA | 0.233
120 | GTATGTGA | 0.199
121 | CTGTAAAA | 0.359
122 | CACAAAGG | -0.0549
123 | CTTCGGCA | -0.198
124 | ATATCACC | 0.0884
125 | ATCGCTGC | -0.136

Row | Sequence | PBM E-score
126 | CGCGTGTC | 0.262
127 | CAACACGA | 0.419
128 | CACCGCCG | -0.288
129 | CTGTACAG | 0.0499
130 | GCTTGTAA | 0.411
131 | TACATACA | 0.443
132 | GAACGATC | -0.0263
133 | GCCTGTAC | 0.101
134 | TCTTACAA | 0.229
135 | AGGTAAAA | 0.16
136 | GTTTAAAC | 0.41
137 | TCAAGCCA | -0.0161
138 | CACGCGTA | 0.277
139 | ACATAGCA | 0.392
140 | AGGGAGGC | -0.339
141 | CTGCGAAA | 0.0491
142 | GTTTCAGA | -0.0374
143 | ATTTACCC | 0.0345
144 | GACATGGA | 0.263
145 | GTGAAATA | 0.185
146 | CCTGGACC | -0.0273
147 | AAGTAAGA | 0.0354
148 | GAAATGTA | 0.0891
149 | ATGTCATA | 0.311
150 | ACCCTGCA | 0.0038

Row | Sequence | PBM E-score
151 | CATACCCA | 0.182
152 | ACGTAACA | 0.385
153 | AGGTCGGA | -0.164
154 | ATGCGAGG | -0.117
155 | AACGTGTA | 0.455
156 | TCCAAGCA | -0.164
157 | CCAGGAGG | -0.191
158 | CTGTCAAC | 0.198
159 | GAGTTAGA | -0.0875
160 | AACGCAGG | 0.0539
161 | GATGTTTA | 0.223
162 | CGTAAACA | 0.394
163 | CTGTTATA | 0.29
164 | AATGGAGT | -0.0239
165 | GGTCCCTA | -0.0695
166 | AATACGCC | 0.0351
167 | GGAAGCTA | -0.236
168 | GAGCTCCC | -0.322
169 | CACGTTAA | 0.376
170 | TAACACCA | 0.314
171 | CATCAAGC | -0.116
172 | GCTGCTTA | -0.0322
173 | ATGACACG | 0.404
174 | ACGTGTTA | 0.45
175 | GGCAACAA | 0.0607

Row | Sequence | PBM E-score
176 | GTATTACA | 0.403
177 | CTCTGCCC | -0.109
178 | GCATGTTA | 0.464
179 | CTCAGAAG | -0.215
180 | GAACATGA | 0.31
181 | CAACATAC | 0.303
182 | AGGGCCAG | -0.22
183 | GTCAAGAC | -0.135
184 | ACGGGGAA | -0.0619
185 | ATGTAGGA | 0.236
186 | ACTTACAC | 0.378
187 | TCGTTGCA | 0.0513
188 | TAAACGGA | 0.0215
189 | GGTTTAAC | 0.279
190 | CATGCGCC | -0.0099
191 | AGTTTCGG | -0.031
192 | AAACGACT | -0.0906
193 | GTAGCGGA | -0.0459
194 | ATCATAAG | -0.00054
195 | TATACAAA | 0.265
196 | ACGTTAAG | 0.255
197 | CGGTGGTA | -0.0335
198 | CTCACACA | 0.114
199 | AAACACCG | 0.196
200 | CGTGTTTA | 0.436

Row | Sequence | PBM E-score
201 | AGTAATAA | 0.257
202 | CCTACTCG | -0.202
203 | CAATACAA | 0.256
204 | AAAACATT | 0.242
205 | GTATTATA | 0.318
206 | GGCTTAAA | -0.0594
207 | ATTACAGA | 0.333
208 | AGGTTATA | 0.0651
209 | GATGTACA | 0.379
210 | ATTACATC | 0.445
211 | CAAGGTCC | -0.193
212 | TCTAAGCA | -0.0643
213 | GGCGTGAA | -0.0431
214 | AACACCGA | 0.193
215 | TCCCTGAA | -0.0392
216 | ATGGTTAA | 0.139
217 | ATCCCTAG | -0.00744
218 | TGGTCCAA | -0.192
219 | CTACAGCC | -0.113
220 | AGCATAGG | -0.178

From the supplement of paper PMC3334620
